Columns and labels:
Conditions in all cases: concentration: 1 μM,replicates: in singlicate; n = 1
[1] = system: PLK2
[2] = system: PLK3
[3] = system: PLK4
[4] = system: PRKCD
[5] = system: PRKCE
[6] = system: PRKCH
[7] = system: PRKCI
[8] = system: PRKCQ
[9] = system: PRKD1
[10] = system: PRKD2
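Further: KINOMEscan kinase panel screen.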

Compound	%Inh [1] [%]	%Inh [2] [%]	%Inh [3] [%]	%Inh [4] [%]	%Inh [5] [%]	%Inh [6] [%]	%Inh [7] [%]	%Inh [8] [%]	%Inh [9] [%]	%Inh [10] [%]
CN1CCN(CCNc2nc3cc(Oc4ccc(NC(=O)Nc5cc(C(F)(F)F)ccc5F)cc4)ccc3[nH]2)CC1.Cl.Cl [GW768504]	0	0	8	9	0	0	0	0	0	14
N#Cc1cccc(C(=O)NC2CCN(c3ccnc(Nc4ccc(F)cc4)n3)C2)c1 (centres unmarked) [GSK1379708]	0	0	0	0	0	0	23	0	0	0
CCNCC(Cc1ccccc1)NC(=O)c1cc(Br)c(-c2ccnc3[nH]ccc23)s1.Cl.Cl (centres unmarked) [GSK1383280]	30	47	92.3	91.7	94.5	93.1	26	74	77	73
Cc1ccc(Nc2ccnc(Nc3ccc4c(c3)CS(=O)(=O)C4)n2)cc1O.Cl [GW579362]	0	4	99.7	0	19	0	32	46	29	55
OCCn1cc(-c2cnc3nnn(Cc4ccc5ncccc5c4)c3n2)cn1	0	50	4	0	49	0	0	0	5	0
COc1cccc(C2=C(Nc3cccc(Cl)c3)C(=O)NC2=O)c1 [SB-341556]	0	0	8	26	19	0	0	17	0	0
CN(c1ccccc1CNc1nc(Nc2ccc3c(c2)CC(=O)N3)ncc1C(F)(F)F)S(C)(=O)=O	80	49	61	73	58	0	0	80	51	31
C[C@@H](Oc1cc(-n2cnc3ccc(-c4ccncc4)cc32)sc1C(N)=O)c1ccccc1Cl [GSK483724]	99.3	–	0	8	29	33	40	33	0	0
Cc1ccc(CC(=O)N2CCc3cc(-c4cn(C)c5ncnc(N)c45)ccc32)cc1 [GSK2634758]	2	0	0	15	15	35	27	33	0	14
COC(=O)Nc1nc2cc(Oc3ccc(NC(=O)Nc4cc(C(F)(F)F)ccc4Cl)cc3)ccc2[nH]1.Cl [GW697465]	0	0	0	0	11	7	0	6	0	1
C[C@@H](Oc1cc(-n2cnc3cc(-c4cnn(C)c4)ccc32)sc1C(N)=O)c1ccccc1Cl [GSK580432]	99.5	–	64	23	1	0	46	35	0	0
CCn1c(-c2nonc2N)nc2cncc(Br)c21 [SB-738004]	8	14	76	21	92.8	58	36	6	0	11
O=C(Nc1cccc(Oc2ccc3nccn3n2)c1)Nc1cccc(C(F)(F)F)c1	0	0	0	10	0	0	11	9	2	24
Cl.Nc1n[nH]c2cc(-c3ccccn3)ccc12 [GSK2189892]	0	0	0	0	0	13	8	7	0	10
Cn1ccc2ncnc(Oc3ccc(NC(=O)Nc4cccc(C(F)(F)F)c4)c(F)c3)c21	12	33	31	0	0	0	39	0	0	3
O=C(Nc1ccccc1)c1cccc(Oc2ccc3nccn3n2)c1	5	0	0	0	13	0	5	24	33	0
CS(=O)(=O)Nc1ccc(-c2ccnc3[nH]ccc23)cc1 [GSK993273]	0	0	21	42	64	49	26	57	0	0

Compound	%Inh [1] [%]	%Inh [2] [%]	%Inh [3] [%]	%Inh [4] [%]	%Inh [5] [%]	%Inh [6] [%]	%Inh [7] [%]	%Inh [8] [%]	%Inh [9] [%]	%Inh [10] [%]
Nc1nccc(-c2ccc3c(N)n[nH]c3c2)n1 [GSK1034945]	0	0	0	0	0	11	3	21	0	0
FC(F)(F)c1cc(Br)cc(Nc2nccc(-c3cnn4ncccc34)n2)c1 [GW810578]	24	13	26	16	4	7	0	1	4	0
CC(=O)Nc1nc2cnc(Nc3cc(NC(=O)c4cccc(CC(C)(C)C#N)c4)ccc3C)nc2s1	0	3	18	13	0	14	5	11	0	0
O=C(Nc1n[nH]c2cc(-c3ccco3)ccc12)C1CC1 [SB-737447]	6	8	20	4	0	8	29	5	0	0
O=C(Nc1ccc(Oc2ccc3nc(NC(=O)C4CC4)cn3n2)c(F)c1)c1cccn(-c2ccccc2)c1=O	0	0	0	0	0	0	28	0	0	9
Cc1ccc2c(-c3ccnc(Nc4ccc(C(F)(F)F)cc4)n3)cnn2n1 [GW819776]	15	33	9	5	0	0	22	0	0	0
Cn1ccc2ncnc(Oc3ccc(NC(=O)Nc4cccc(C(F)(F)F)c4)c(Cl)c3)c21	2	22	9	0	0	0	8	7	0	15
COc1ccc(Nc2nccc(N3CCC(NC(=O)c4cccc(C#N)c4)C3)n2)cc1 (centres unmarked) [GSK1379730]	0	0	0	8	0	36	54	0	0	0
Cl.Cl.NC[C@H](CC1CCCCC1)NC(=O)c1ccc(-c2ccnc3[nH]ccc23)s1 [GSK1581428]	0	0	41	100	98.5	100	22	95.3	91.8	96.7
Cc1ccn2nc(-c3ccc(F)cc3)c(-c3ccncc3)c2c1.Cl [GW457859]	0	0	2	0	14	8	18	8	17	20
CN1CCN(CCCNc2nccc(-c3c(-c4ccc(F)cc4)nn4cc(C(N)=O)ccc34)n2)CC1 [GW622475]	0	0	10	29	14	22	41	42	65	67
Cn1ccc2ncnc(Oc3ccc(NC(=O)Nc4cc(C(C)(C)C)on4)c(Cl)c3)c21	4	7	19	21	0	0	6	27	0	7
Cc1n[nH]c2cc(Nc3ccnc(Nc4cccc(CN5CCOCC5)c4)n3)ccc12 [GW682569]	15	53	72	0	51	0	26	0	0	0
O=c1[nH]cc(-c2ccc(O)cc2)c2sc(-c3ccncc3)cc12 [GSK1033723]	0	0	0	0	21	0	33	19	0	0
CN(c1ccc2c(c1)nc(NCc1ccc(F)cc1)n2C)c1ccnc(Nc2ccc(CS(C)(=O)=O)cc2)n1.Cl [GW813244]	3	21	73	11	100	0	18	0	0	24
CS(=O)(=O)c1cccc(CNc2nc(Nc3ccc4c(c3)[C@@H]3C[C@@H]4CNC3=O)ncc2C(F)(F)F)c1	0	0	98.7	0	5	0	8	14	22	28
COC(=O)c1cccc(NC(=O)NC2CCN(c3ccnc(Nc4cc(OC)c(OC)c(OC)c4)n3)C2)c1 (centres unmarked) [GSK1379767]	0	0	38	0	18	7	19	0	0	5

From paper PMC5540273 (PLoS ONE, 2017)
